“And” between values parts separate entries of the source, which are not always exact repeats. Equal entries are not always repeated. The source made the active and inactive calls. How the source made its calls: active means hit-call score of the fitted dose curve at least 0.9, where 1 is the maximum; inactive means score below 0.9.

Read-out in the assay: Interleukin-1 alpha (IL1a), IL1A (gene 3552)
Briefly: BSK_KF3CT_IL1a: BioMAP Diversity Plus: KF3CT Assay for Interleukin-1 alpha (IL1a) Biomarker Activity (AID 2283070). As to conditions: primary human keratinocytes with fibroblasts; actives raise or lower the signal. How it is done:
BSK_KF3CT is a cell-based, multiplexed-readout assay that uses keratinocytes and foreskin fibroblasts, a human skin primary cell co-culture, with measurements taken at 24 hours after chemical dosing in a 96-well plate.BSK_KF3CT_IL1a is an assay component measured in the BSK_KF3CT assay. It measures IL-1a antibody related to regulation of gene expression using ELISA technology.Data from the assay component BSK_KF3CT_IL1a was analyzed into 1 assay endpoint. This assay endpoint, BSK_KF3CT_IL1a, was analyzed with bidirectional fitting relative to DMSO as the negative control and baseline of activity. Using a type of binding reporter, gain or loss-of-signal activity can be used to understand changes in the signaling as they relate to the gene IL1A. Furthermore, this assay endpoint can be referred to as a primary readout, because this assay has produced multiple assay endpoints where this one serves a signaling function. To generalize the intended target to other relatable targets, this assay endpoint is annotated to the cytokine intended target family, where the subfamily is interleukins.
The levels of cell surface (or secreted, indicated by the prefix "s") biomarker endpoints were measured by ELISA. Overt cytotoxicity to cells in confluent adherent cultures (all systems other than the BT system) was assessed by measuring total protein levels using sulforhodamine B (SRB) staining in parallel cultures at the time of biomarker measurements, indicated as SRB endpoints. For proliferation assays for adherent cell types, individual cell types are cultured at sub-confluence and relative cell numbers quantified by SRB staining at time points optimized for each system (48 h: 3C and CASM3C systems; 72 h: BT and HDF3CGF systems; 96 h: SAg system). SRB was performed by staining cells with 0.1% SRB after fixation with 10% TCA and reading wells at 560 nm.Viability and proliferation of PBMC (T cells) was quantified by Alamar Blue reduction for the SAg and BT systems. For PBMC viability (referred to as PBMC Cytotoxicity within the assay endpoint names), cells were plated (75,000/well in a 96-well plate) and then chemical samples added for 1 h before addition of activators, SEB and TSST-1 (20 ng/mL final concentration each). Cells were incubated for 90 h. Then, Alamar Blue (20 uL/well) (Invitrogen, Cat DAL1100) was added for 6 h, and the plates were read with a fluorescence microplate reader at 546/580 nm (excitation/emission). For PBMC proliferation, cells were plated and activated as above but incubated for only 16 h prior to addition of Alamar Blue. Plates were read after 6 h.
For the compound `CCCSP(=O)(OCC)SCCC`, the outcome was inactive. As to `Cc1ccn2nc(S(=O)(=O)Nc3c(F)cccc3F)nc2n1`, the result was inactive.

Take `CSc1nnc(C(C)(C)C)c(=O)n1N`: the outcome was inactive.

As to `Cc1cc(C2CC2)nc(Nc2ccccc2)n1`, the outcome was inactive. With `CCOP(=O)(NC(C)C)Oc1ccc(SC)c(C)c1` (stereo not given), the result was inactive. Still for that read-out and setting: the entry for `CCCOc1nn(C(=O)NS(=O)(=O)c2ccccc2C(=O)OC)c(=O)n1C` is “inactive”; for `CC1(C(=O)Nc2ccc(O)c(Cl)c2Cl)CCCCC1` it is “inactive”.

Regarding `COc1ccc(C(=CC(=O)N2CCOCC2)c2ccc(Cl)cc2)cc1OC`, the result was inactive.

As a reminder, the AC50 is the concentration at which the activity in the assay is half-maximal. With `CCCOCC(=Nc1ccc(Cl)cc1C(F)(F)F)n1ccnc1`, the AC50 was 36.4 µM (active).

For `C#CC(C)(C)NC(=O)c1cc(Cl)cc(Cl)c1`, the outcome was inactive. Regarding `C=C(C)[C@H]1Cc2c(ccc3c2O[C@@H]2COc4cc(OC)c(OC)cc4[C@@H]2C3=O)O1`, the outcome was inactive. `C[Si](Cn1cncn1)(c1ccc(F)cc1)c1ccc(F)cc1`: the outcome was inactive. Regarding `COP(=O)(OC)SCn1c(=O)oc2cc(Cl)cnc21`, the result was inactive. For `Nc1c(Cl)cc([N+](=O)[O-])cc1Cl`, the outcome was inactive. Same read-out and setting: the entry for `CCCCOC(=O)c1ccccc1C(=O)O` is “inactive”. On to `CCCSP(=O)(OCC)Oc1ccc(Br)cc1Cl` (stereo not given), for which the result was inactive. Still for that read-out and setting: the entry for `CCc1cccc(C)c1N(C(=O)CCl)C(C)COC` (stereo not given) is “inactive”. `CN(C)[C@@H]1C(=O)C(C(N)=O)=C(O)[C@@]2(O)C(=O)C3=C(O)c4c(O)cccc4[C@@](C)(O)[C@H]3[C@H](O)[C@@H]12`: the result was inactive. The same measure, in the same setting: the entry for `CC(C)=CC1C(C(=O)OCN2C(=O)C3=C(CCCC3)C2=O)C1(C)C` (stereo not given) is “inactive”; for `CCCCSP(=O)(SCCCC)SCCCC` it is “inactive”; for `COP(=O)(OC)C(O)C(Cl)(Cl)Cl` (stereo not given) it is “inactive”. As for `CCOP(=O)(SC(C)CC)N1CCSC1=O` (stereo not given), the result was inactive. On to `CC(C)[C@H](C(=O)O[C@H](C#N)c1cccc(Oc2ccccc2)c1)c1ccc(Cl)cc1`, for which the result was inactive.

On to `CCOC(=O)CC(SP(=O)(OC)OC)C(=O)OCC` (stereo not given), for which the outcome was inactive. As to `CN1COCN(Cc2cnc(Cl)s2)C1=N[N+](=O)[O-]`, the result was inactive. For the compound `CCOP(=S)(Oc1cnc(C(C)(C)C)nc1)OC(C)C` (stereo not given), the AC50 was 24.1 µM (active).

As to `CC1=NNC(=O)N(/N=C/c2cccnc2)C1`, the outcome was inactive. As for `O=[N+]([O-])c1cc(C(F)(F)F)c(Cl)c([N+](=O)[O-])c1Nc1ncc(C(F)(F)F)cc1Cl`, the AC50 was 867 nM (active) and 6.33 µM (active). Take `CCc1cnc(C2=NC(C)(C(C)C)C(=O)N2)c(C(=O)O)c1` (stereo not given): the result was inactive. With `CNC(=O)Oc1cccc2c1OC(C)(C)O2`, the outcome was inactive. `CCOP(=O)(OCC)Oc1cc(C)nc(C(C)C)n1`: the result was inactive. Consider `CNC(=O)ON=C(C)SC`, for which the outcome was inactive. In the case of `CCNc1nc(Cl)nc(NC(C)(C)C#N)n1`, the outcome was inactive. With `C[N+]1(C)CCCCC1`, the outcome was inactive. In the case of `C#CCC1=C(C)C(OC(=O)C2C(C=C(C)C)C2(C)C)CC1=O` (stereo not given), the outcome was inactive. Take `CCCCOC(=O)[C@@H](C)Oc1ccc(Oc2ccc(C#N)cc2F)cc1`: the result was inactive. The same measure, in the same setting: the entry for `COP(=O)(NC(C)=O)SC` (stereo not given) is “inactive”. As for `CCOC(=O)COc1cc(-c2nn(C)c(OC(F)F)c2Cl)c(F)cc1Cl`, the outcome was inactive. Take `CCC(=NOC/C=C/Cl)C1=C(O)CC(C2CCOCC2)CC1=O` (stereo not given): the outcome was inactive. As for `CCOP(=S)(OCC)Oc1ccc([N+](=O)[O-])cc1`, the outcome was inactive.

Source of the values: PubChem BioAssay (EPA / NIEHS).
